The results in this text go back to publication PMC7862700, “An all-to-all approach to the identification of sequence-specific readers for epigenetic DNA modifications on cytosine”.

Test in all cases: DAPPL (digital affinity profiling via proximity ligation, sequencing); 10 mM Tris-HCl pH 7.5, 50 mM NaCl, 1 mM DTT, 4% glycerol, room temperature, 30 min; GST-TFs on glutathione beads, 16-mer random dsDNA library, 0.1% formaldehyde crosslink after washing; high values mean tight binding
Settings in all cases: protein: recombinant; tags: N-terminal GST; dsDNA, one strand shown

One test deals with T1, FLI1 (Homo sapiens, UniProt Q01543 1-452).
T1 sequence: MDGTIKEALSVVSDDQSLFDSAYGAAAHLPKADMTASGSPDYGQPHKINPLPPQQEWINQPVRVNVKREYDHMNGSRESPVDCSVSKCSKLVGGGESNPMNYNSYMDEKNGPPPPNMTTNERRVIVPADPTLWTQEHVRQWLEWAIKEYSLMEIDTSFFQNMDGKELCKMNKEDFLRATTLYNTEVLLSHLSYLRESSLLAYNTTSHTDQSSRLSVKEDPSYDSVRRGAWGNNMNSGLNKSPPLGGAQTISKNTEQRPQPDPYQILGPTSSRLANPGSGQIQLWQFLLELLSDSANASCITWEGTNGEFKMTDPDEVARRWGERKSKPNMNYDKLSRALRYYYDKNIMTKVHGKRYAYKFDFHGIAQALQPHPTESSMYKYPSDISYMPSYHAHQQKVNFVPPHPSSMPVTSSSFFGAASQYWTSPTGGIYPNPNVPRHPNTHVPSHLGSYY
Summed up: (§1)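 Human transcription factors fused to GST were expressed in yeast, captured on glutathione beads, given DNA barcodes and pooled with a GST-only negative control. Pools were incubated with 200 nmole of a 16-mer random double-stranded DNA library in Tris/NaCl/DTT/glycerol buffer at room temperature for 30 min. They were then washed, crosslinked with 0.1% formaldehyde, proximity-ligated (BsaI/T4 ligase, 1 h, 37 °C), PCR-amplified and sequenced on an Illumina NextSeq500. Binding signal is each 6-mer's read frequency for a factor divided by its frequency for the GST control.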

The next test concerns the target T2, ELK1 (Homo sapiens, UniProt P19419 1-428).
T2 sequence: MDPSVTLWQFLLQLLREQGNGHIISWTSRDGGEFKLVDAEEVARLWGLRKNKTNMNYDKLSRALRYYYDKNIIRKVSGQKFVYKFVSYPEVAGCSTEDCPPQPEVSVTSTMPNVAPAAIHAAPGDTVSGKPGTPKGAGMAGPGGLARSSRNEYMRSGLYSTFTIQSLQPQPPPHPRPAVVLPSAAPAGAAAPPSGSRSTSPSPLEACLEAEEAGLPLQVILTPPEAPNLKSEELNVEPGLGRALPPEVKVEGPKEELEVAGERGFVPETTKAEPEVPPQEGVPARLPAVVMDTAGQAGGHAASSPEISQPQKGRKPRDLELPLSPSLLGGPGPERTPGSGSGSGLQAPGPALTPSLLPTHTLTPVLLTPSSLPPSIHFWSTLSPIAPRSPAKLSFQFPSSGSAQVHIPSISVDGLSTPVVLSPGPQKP
Summed up: as §1

The next test concerns the target T3, GABPA (Homo sapiens, UniProt Q06546 1-454).
T3 sequence: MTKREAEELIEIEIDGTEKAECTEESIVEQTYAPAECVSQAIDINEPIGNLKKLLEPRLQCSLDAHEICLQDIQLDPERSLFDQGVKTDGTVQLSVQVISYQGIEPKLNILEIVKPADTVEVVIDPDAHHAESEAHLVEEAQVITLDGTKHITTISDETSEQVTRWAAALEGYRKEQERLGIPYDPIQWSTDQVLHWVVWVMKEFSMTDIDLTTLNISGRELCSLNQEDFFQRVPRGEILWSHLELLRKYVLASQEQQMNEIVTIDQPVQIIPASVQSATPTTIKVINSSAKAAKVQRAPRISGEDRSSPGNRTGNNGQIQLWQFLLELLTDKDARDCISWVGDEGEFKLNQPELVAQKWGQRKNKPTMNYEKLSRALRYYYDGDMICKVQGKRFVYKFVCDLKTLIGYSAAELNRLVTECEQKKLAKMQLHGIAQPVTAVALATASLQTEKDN
Summed up: as §1

Another test addresses T4, ERG (Homo sapiens, UniProt P11308 1-479).
T4 sequence: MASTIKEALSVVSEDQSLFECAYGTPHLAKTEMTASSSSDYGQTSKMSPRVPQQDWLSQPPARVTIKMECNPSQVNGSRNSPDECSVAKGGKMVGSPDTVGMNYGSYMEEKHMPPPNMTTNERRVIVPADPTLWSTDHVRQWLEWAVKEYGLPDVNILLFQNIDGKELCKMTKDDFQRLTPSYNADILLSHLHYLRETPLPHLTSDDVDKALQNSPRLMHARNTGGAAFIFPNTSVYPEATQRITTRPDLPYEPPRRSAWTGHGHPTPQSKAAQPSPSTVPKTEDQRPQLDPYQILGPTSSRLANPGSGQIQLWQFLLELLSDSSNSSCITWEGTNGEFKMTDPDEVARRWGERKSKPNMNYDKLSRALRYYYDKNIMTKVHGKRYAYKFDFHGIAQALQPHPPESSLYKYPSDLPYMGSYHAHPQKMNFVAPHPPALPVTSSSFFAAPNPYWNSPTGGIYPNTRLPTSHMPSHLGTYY
Summed up:
as §1

A further test concerns the target ELF1 (Homo sapiens, UniProt P32519 1-619). Summed up: as §1
The target of the next test is T5, EHF (Homo sapiens, UniProt Q9NZC4 1-300).
T5 sequence: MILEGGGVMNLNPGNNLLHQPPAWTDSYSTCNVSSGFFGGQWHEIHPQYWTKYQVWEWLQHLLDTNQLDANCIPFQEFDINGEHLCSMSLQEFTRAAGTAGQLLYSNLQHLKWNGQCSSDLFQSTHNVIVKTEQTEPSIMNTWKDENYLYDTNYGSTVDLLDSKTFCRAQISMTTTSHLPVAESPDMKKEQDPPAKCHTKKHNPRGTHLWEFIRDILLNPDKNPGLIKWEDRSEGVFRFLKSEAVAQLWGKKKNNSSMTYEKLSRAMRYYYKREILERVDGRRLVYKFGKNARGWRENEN
In a few lines:
as §1

In test [1] the target is SPI1 (Homo sapiens, UniProt P17947 1-270). In a few lines:
as §1

The next test concerns the target SPIB (Homo sapiens, UniProt Q01892 1-262). Summed up: as §1
The target in test [2] is SPI1 (Homo sapiens, UniProt P17947 1-270). In a few lines: as §1
This is another data set of the same source.

The next test concerns the target T6, ELK3 (Homo sapiens, UniProt P41970 1-407).
T6 sequence: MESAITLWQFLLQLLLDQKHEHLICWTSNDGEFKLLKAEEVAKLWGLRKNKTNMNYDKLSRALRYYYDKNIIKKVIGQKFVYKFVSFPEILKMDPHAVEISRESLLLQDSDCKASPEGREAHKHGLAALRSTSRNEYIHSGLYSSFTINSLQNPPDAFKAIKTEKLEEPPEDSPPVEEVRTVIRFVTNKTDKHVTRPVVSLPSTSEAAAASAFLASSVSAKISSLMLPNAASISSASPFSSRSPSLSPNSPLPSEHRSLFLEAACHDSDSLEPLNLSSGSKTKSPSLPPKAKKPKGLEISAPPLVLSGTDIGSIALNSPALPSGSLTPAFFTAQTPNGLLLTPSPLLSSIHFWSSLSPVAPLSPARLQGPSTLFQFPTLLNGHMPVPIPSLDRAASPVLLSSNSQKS
Summed up:
as §1

SPIB, sequence (Q01892 whole entry): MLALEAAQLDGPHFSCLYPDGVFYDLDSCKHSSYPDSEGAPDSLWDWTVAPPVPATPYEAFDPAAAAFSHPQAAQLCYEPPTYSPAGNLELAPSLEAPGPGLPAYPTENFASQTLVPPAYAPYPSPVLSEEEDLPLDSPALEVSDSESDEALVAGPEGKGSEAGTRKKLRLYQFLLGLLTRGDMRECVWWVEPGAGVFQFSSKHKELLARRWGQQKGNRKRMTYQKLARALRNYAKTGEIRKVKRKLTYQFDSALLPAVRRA
ELF1, sequence (P32519 whole entry): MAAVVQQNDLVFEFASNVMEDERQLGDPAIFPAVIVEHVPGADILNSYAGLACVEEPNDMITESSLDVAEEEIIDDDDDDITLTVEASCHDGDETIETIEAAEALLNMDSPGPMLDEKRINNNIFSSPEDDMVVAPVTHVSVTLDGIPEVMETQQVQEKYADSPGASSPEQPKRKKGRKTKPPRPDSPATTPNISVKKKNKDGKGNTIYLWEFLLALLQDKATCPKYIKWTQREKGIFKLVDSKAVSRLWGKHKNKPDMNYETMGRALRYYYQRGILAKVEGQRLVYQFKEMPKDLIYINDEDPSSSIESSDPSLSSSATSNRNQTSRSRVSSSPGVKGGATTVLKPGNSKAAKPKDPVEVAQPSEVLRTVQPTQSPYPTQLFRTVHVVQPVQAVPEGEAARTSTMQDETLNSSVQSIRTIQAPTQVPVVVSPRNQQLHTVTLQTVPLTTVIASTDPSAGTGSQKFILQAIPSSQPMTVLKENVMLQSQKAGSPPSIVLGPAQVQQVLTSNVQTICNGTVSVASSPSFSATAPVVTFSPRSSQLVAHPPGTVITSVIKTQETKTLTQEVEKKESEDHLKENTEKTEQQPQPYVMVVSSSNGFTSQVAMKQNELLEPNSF

As to ACTCGC, the binding signal was 1.19 fold enrichment (6-mer frequency, TF over GST control) with FLI1; 1.14 fold enrichment (6-mer frequency, TF over GST control) with ELK1; 1.18 fold enrichment (6-mer frequency, TF over GST control) in the test with GABPA; 1.09 fold enrichment (6-mer frequency, TF over GST control) with ERG; 1.13 fold enrichment (6-mer frequency, TF over GST control) in the test with ELF1; 1.11 fold enrichment (6-mer frequency, TF over GST control) with EHF. Further, the binding signal with SPI1 [1] is 1.15 fold enrichment (6-mer frequency, TF over GST control); with SPIB it was 1.12 fold enrichment (6-mer frequency, TF over GST control).

As to CTGTTG, the binding signal with FLI1 was 1.08 fold enrichment (6-mer frequency, TF over GST control); in the test with ELK1 it was 1.02 fold enrichment (6-mer frequency, TF over GST control); in the test with GABPA, 1.11 fold enrichment (6-mer frequency, TF over GST control); in the test with ERG, 1.09 fold enrichment (6-mer frequency, TF over GST control); in the test with ELF1, 1.1 fold enrichment (6-mer frequency, TF over GST control); in the test with EHF it was 1.13 fold enrichment (6-mer frequency, TF over GST control). Also, the binding signal is 1.16 fold enrichment (6-mer frequency, TF over GST control) with SPI1 [1] and 1.15 fold enrichment (6-mer frequency, TF over GST control) in the test with SPIB.

As for CGATCG, the binding signal with FLI1 was 1.18 fold enrichment (6-mer frequency, TF over GST control); with ELK1, 1.12 fold enrichment (6-mer frequency, TF over GST control); with GABPA, 1.14 fold enrichment (6-mer frequency, TF over GST control); in the test with ERG, 1.1 fold enrichment (6-mer frequency, TF over GST control); in the test with ELF1, 1.13 fold enrichment (6-mer frequency, TF over GST control); in the test with EHF, 1.07 fold enrichment (6-mer frequency, TF over GST control). For the same sequence, the binding signal with SPI1 [1] was 1.02 fold enrichment (6-mer frequency, TF over GST control); with SPIB, 1.03 fold enrichment (6-mer frequency, TF over GST control).

With TATCGC, the binding signal in the test with FLI1 is 1.13 fold enrichment (6-mer frequency, TF over GST control); with ELK1, 1.16 fold enrichment (6-mer frequency, TF over GST control); with GABPA, 1.23 fold enrichment (6-mer frequency, TF over GST control); with ERG, 1.15 fold enrichment (6-mer frequency, TF over GST control); in the test with ELF1, 1.16 fold enrichment (6-mer frequency, TF over GST control); with EHF it was 1.28 fold enrichment (6-mer frequency, TF over GST control). Also, the binding signal in the test with SPI1 [1] was 1.08 fold enrichment (6-mer frequency, TF over GST control); in the test with SPIB it was 1.16 fold enrichment (6-mer frequency, TF over GST control).

Consider TATTCG, for which the binding signal in the test with FLI1 was 1.11 fold enrichment (6-mer frequency, TF over GST control); with ELK1, 1.11 fold enrichment (6-mer frequency, TF over GST control); with GABPA it was 1.2 fold enrichment (6-mer frequency, TF over GST control); with ERG, 1.14 fold enrichment (6-mer frequency, TF over GST control); with ELF1 it was 1.14 fold enrichment (6-mer frequency, TF over GST control); with EHF, 1.11 fold enrichment (6-mer frequency, TF over GST control). The binding signal with SPI1 [1] was 1.18 fold enrichment (6-mer frequency, TF over GST control); with SPIB it was 1.16 fold enrichment (6-mer frequency, TF over GST control).

In the case of TTCCTC, the binding signal in the test with FLI1 is 2.26 fold enrichment (6-mer frequency, TF over GST control); with ELK1, 2.09 fold enrichment (6-mer frequency, TF over GST control); with GABPA, 2.1 fold enrichment (6-mer frequency, TF over GST control); with ERG, 2.21 fold enrichment (6-mer frequency, TF over GST control); in the test with ELF1, 2.12 fold enrichment (6-mer frequency, TF over GST control); in the test with EHF, 2.32 fold enrichment (6-mer frequency, TF over GST control). The binding signal is 4.31 fold enrichment (6-mer frequency, TF over GST control) with SPI1 [2]; 2.26 fold enrichment (6-mer frequency, TF over GST control) with SPIB; 2.3 fold enrichment (6-mer frequency, TF over GST control) with ELK3.

With TAGCTG, the binding signal is 1.29 fold enrichment (6-mer frequency, TF over GST control) with FLI1; 1.19 fold enrichment (6-mer frequency, TF over GST control) with ELK1; 1.21 fold enrichment (6-mer frequency, TF over GST control) in the test with GABPA; 1.11 fold enrichment (6-mer frequency, TF over GST control) with ERG; 1.24 fold enrichment (6-mer frequency, TF over GST control) with ELF1; 1.31 fold enrichment (6-mer frequency, TF over GST control) in the test with EHF. The binding signal is 1.22 fold enrichment (6-mer frequency, TF over GST control) in the test with SPI1 [1] and 1.3 fold enrichment (6-mer frequency, TF over GST control) in the test with SPIB.

Consider AGACTT, for which the binding signal was 1.09 fold enrichment (6-mer frequency, TF over GST control) with FLI1; 1.04 fold enrichment (6-mer frequency, TF over GST control) in the test with ELK1; 1.03 fold enrichment (6-mer frequency, TF over GST control) with GABPA; 1.09 fold enrichment (6-mer frequency, TF over GST control) in the test with ERG; 1.01 fold enrichment (6-mer frequency, TF over GST control) with ELF1; 1.08 fold enrichment (6-mer frequency, TF over GST control) with EHF. For the same sequence, the binding signal with SPI1 [1] is 1.09 fold enrichment (6-mer frequency, TF over GST control); in the test with SPIB, 1.04 fold enrichment (6-mer frequency, TF over GST control).
